Experimental data from PubChem BioAssay (NCI).
Values joined by “and” are separate entries in the source; they are usually repeats but may differ in a detail not shown here. Identical values can stand only once. Compounds without any hit were thinned out: in the full panel of roughly 83,000, 20% have a hit.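 Growth was measured after 48 h exposure to one concentration of compound in 96-well plates. Values under 10 count as active.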

Legend:
Experiment in all cases: NCI-60 one-dose screen, 48 h (100 = growth as untreated, 0 = no growth, -100 = all killed)
Details in all cases: 10 µM unless noted
NCI-H23 lung = test system: NCI-H23 lung
NCI-H322M lung = test system: NCI-H322M lung
HOP-62 NSCLC = test system: HOP-62 NSCLC
NCI-H460 lung = test system: NCI-H460 lung
HOP-92 NSCLC = test system: HOP-92 NSCLC
NCI-H522 lung = test system: NCI-H522 lung
A549/ATCC NSCLC = test system: A549/ATCC NSCLC
786-0 renal = test system: 786-0 renal
COLO 205 colon = test system: COLO 205 colon
NCI-H226 lung = test system: NCI-H226 lung

Measured: growth

Cc1cc(-c2ccc(N=Nc3c(C)nn(-c4ccc(S(=O)(=O)O)cc4)c3O)c(C)c2)ccc1N=Nc1ccc(O)c(C(=O)O)c1
inactive: NCI-H23 lung 99.1% | NCI-H322M lung 107% | HOP-62 NSCLC 87.7% | NCI-H460 lung 109% | HOP-92 NSCLC 109% | NCI-H522 lung 87.9% | A549/ATCC NSCLC 104% | 786-0 renal 103% | COLO 205 colon 94%

CNc1ccc(O)cc1
inactive: NCI-H23 lung 114% and 104% | NCI-H322M lung 122% and 98.3% | HOP-62 NSCLC 104% | NCI-H460 lung 105% and 115% | HOP-92 NSCLC 102% | NCI-H522 lung 96.3% and 93% | A549/ATCC NSCLC 104% and 114% | 786-0 renal 109% and 106%

CCOP(=O)(OCC)/C(C#N)=C/c1c(C)[nH]c2ccccc12
inactive: NCI-H23 lung 103% | NCI-H322M lung 107% | HOP-62 NSCLC 89.1% | NCI-H460 lung 101% | HOP-92 NSCLC 84% | NCI-H522 lung 87.1% | A549/ATCC NSCLC 93.1% | 786-0 renal 106% | COLO 205 colon 107%

CCCCNC(=O)c1ccccc1C
inactive: NCI-H23 lung 90.4% | NCI-H322M lung 89.4% | HOP-62 NSCLC 91.1% | NCI-H460 lung 105% | HOP-92 NSCLC 96.3% | NCI-H522 lung 93.2% | A549/ATCC NSCLC 100% | 786-0 renal 92.9% | COLO 205 colon 98.3%

CCOC(=O)NC(N)=O
inactive: NCI-H23 lung 103% and 99% | NCI-H322M lung 93% and 105% | HOP-62 NSCLC 88.5% and 111% | NCI-H460 lung 105% and 104% | HOP-92 NSCLC 102% | NCI-H522 lung 89.4% and 103% | A549/ATCC NSCLC 104% and 107% | 786-0 renal 97.3% and 101% | COLO 205 colon 110% and 118%

COc1ccc(COC=O)cc1
inactive: NCI-H23 lung 97.3% | NCI-H322M lung 99.1% | HOP-62 NSCLC 98.4% | NCI-H460 lung 104% | NCI-H522 lung 95.5% | A549/ATCC NSCLC 106% | 786-0 renal 103% | COLO 205 colon 108%

CCCC(=O)Oc1ccc2ccccc2c1
inactive: NCI-H23 lung 98.7% | NCI-H322M lung 109% | HOP-62 NSCLC 89.9% | NCI-H460 lung 98% | HOP-92 NSCLC 89.5% | NCI-H522 lung 96.8% | A549/ATCC NSCLC 97.3% | 786-0 renal 101% | COLO 205 colon 99.2%

NCCCCCC(=O)O
inactive: NCI-H23 lung 97.6% and 104% and 92.2% | NCI-H226 lung 101% [middle of 4 runs] | HOP-62 NSCLC 99.7% and 105% and 97.7% | HOP-92 NSCLC 97.2% and 90.1% | NCI-H522 lung 100% [middle of 4 runs] | A549/ATCC NSCLC 94.1% and 100% and 99.7% | 786-0 renal 107% [middle of 4 runs] | COLO 205 colon 114% and 104% and 95.2%

Nc1c(S(=O)(=O)O)cc(Br)c2c1C(=O)c1ccccc1C2=O
inactive: NCI-H23 lung 103% | NCI-H322M lung 95.6% and 106% | HOP-62 NSCLC 88.1% and 111% | NCI-H460 lung 102% and 106% | NCI-H522 lung 83% | A549/ATCC NSCLC 104% | 786-0 renal 106% and 110%

CCOC(=O)c1csc(N)n1
inactive: NCI-H23 lung 105% and 102% | NCI-H322M lung 87.1% and 101% | HOP-62 NSCLC 103% and 96.9% | NCI-H460 lung 105% | HOP-92 NSCLC 96% and 95.7% | NCI-H522 lung 88.7% | A549/ATCC NSCLC 81.5% and 93.8% | 786-0 renal 101% and 100% | COLO 205 colon 129% and 108%

CC1CC(O)CC(C)(C)C1.CC1CC(O)CC(C)(C)C1.CC1CC(O)CC(C)(C)C1.CC1CC(O)CC(C)(C)C1.[Ti] (stereo not drawn)
inactive: NCI-H23 lung 104% | NCI-H322M lung 105% | HOP-62 NSCLC 103% | NCI-H460 lung 109% | NCI-H522 lung 112% | A549/ATCC NSCLC 92.6% | 786-0 renal 107%

NNc1ncnc2cccc(Cl)c12
inactive: NCI-H23 lung 99.9% | NCI-H322M lung 101% | HOP-62 NSCLC 95.3% | NCI-H460 lung 113% | HOP-92 NSCLC 79.7% | NCI-H522 lung 84.8% | A549/ATCC NSCLC 81.1% | 786-0 renal 105% | COLO 205 colon 104%

O=C(O)/C=C/C=C/c1ccccc1
inactive: NCI-H23 lung 104% and 99.9% | NCI-H322M lung 104% and 107% | HOP-62 NSCLC 102% and 105% | NCI-H460 lung 107% and 112% | HOP-92 NSCLC 99.5% and 102% | NCI-H522 lung 94.8% and 106% | A549/ATCC NSCLC 98.4% and 97.8% | 786-0 renal 105% and 109% | COLO 205 colon 105% and 113%

C/C(CC(C)C)=N/NC(N)=S
inactive: NCI-H23 lung 88.8% | NCI-H322M lung 96.9% | HOP-62 NSCLC 99.4% | NCI-H460 lung 102% | HOP-92 NSCLC 78.2% | NCI-H522 lung 95.2% | A549/ATCC NSCLC 83.6% | 786-0 renal 107% | COLO 205 colon 102%

Cc1cnc(N)s1
inactive: NCI-H23 lung 97.5% | NCI-H322M lung 99.6% | HOP-62 NSCLC 78.3% | NCI-H460 lung 105% | HOP-92 NSCLC 91.3% | NCI-H522 lung 77.9% | A549/ATCC NSCLC 69% | 786-0 renal 106% | COLO 205 colon 102%

O=C(O)C#Cc1ccc(Cl)cc1
inactive: NCI-H23 lung 109% | NCI-H322M lung 111% | HOP-62 NSCLC 89.3% | NCI-H460 lung 105% | HOP-92 NSCLC 97.8% | NCI-H522 lung 87.2% | A549/ATCC NSCLC 87.2% | 786-0 renal 99.4% | COLO 205 colon 99.9%

COc1ccc2oc3cc(NCCN(C)C)ccc3c(=O)c2c1
inactive: NCI-H23 lung 112% and 83% | NCI-H322M lung 76.5% | HOP-62 NSCLC 88.2% and 54.1% | NCI-H460 lung 97.7% and 61.7% | HOP-92 NSCLC 88.2% and 82.1% | NCI-H522 lung 65.7% | A549/ATCC NSCLC 95.2% and 73.8% | 786-0 renal 103% and 76.9% | COLO 205 colon 84.3% and 47.7%

CC(CN(C)C)CN1c2ccccc2Sc2ccccc21 (stereo not drawn)
inactive: NCI-H23 lung 88.9% and 86% and 86.6% | NCI-H322M lung 73.1% and 83.9% and 65.2% | HOP-62 NSCLC 92.2% and 78.2% and 80.8% | NCI-H460 lung 95% and 94.3% and 93.5% | HOP-92 NSCLC 21.4% | NCI-H522 lung 81.1% and 116% and 87.2% | A549/ATCC NSCLC 91.8% and 103% and 91.5% | 786-0 renal 59.5% and 45% and 69.1% | COLO 205 colon 48.4% and 84.5% and 85%

C=CCN1C(=O)c2ccccc2C1=O
inactive: NCI-H23 lung 103% | NCI-H322M lung 102% | HOP-62 NSCLC 104% | NCI-H460 lung 101% | HOP-92 NSCLC 80.9% | NCI-H522 lung 86% | A549/ATCC NSCLC 100% | 786-0 renal 103% | COLO 205 colon 98.4%

CCOc1ccc(/C=C\C(=O)O)cc1
inactive: NCI-H23 lung 109% | NCI-H322M lung 107% | HOP-62 NSCLC 135% | NCI-H460 lung 109% | HOP-92 NSCLC 86.9% | NCI-H522 lung 115% | A549/ATCC NSCLC 104% | 786-0 renal 104% | COLO 205 colon 129%

Nc1ccccc1SC(CC(=O)c1ccccc1)c1cccc([N+](=O)[O-])c1 (stereo not drawn)
inactive: NCI-H23 lung 87.1% and 90.4% | NCI-H322M lung 113% and 96.1% | HOP-62 NSCLC 95.3% and 95.4% | NCI-H460 lung 105% and 100% | NCI-H522 lung 84.4% and 73.3% | A549/ATCC NSCLC 95.1% and 78.7% | 786-0 renal 113% and 91.8% | COLO 205 colon 102% and 109%

Clc1ccc2sc(-c3ccccc3)nc2c1
inactive: NCI-H23 lung 101% | NCI-H322M lung 102% | HOP-62 NSCLC 74.5% | NCI-H460 lung 80% | NCI-H522 lung 82.5% | A549/ATCC NSCLC 71.4% | 786-0 renal 108% | COLO 205 colon 115%

CCOP(C)(=O)/C(Cc1ccc(OC)c(OC)c1)=N\O (stereo not drawn)
inactive: NCI-H23 lung 97.1% | NCI-H322M lung 90.5% | HOP-62 NSCLC 98.7% | NCI-H460 lung 105% | HOP-92 NSCLC 100% | NCI-H522 lung 102% | A549/ATCC NSCLC 108% | 786-0 renal 103% | COLO 205 colon 112%
